Hits are enriched below; roughly 7.4% of the tested compounds scored in any of these assays.
Rab9 promoter act: activators of Rab9 promoter. Huh7 Rab9 promoter-luciferase reporter, luminescence, 24 h. Potency, µM (top dose mostly 9.22 µM), inactives show top-dose activation, negative = inhibition, most hits filed as activators. actives 2.8% (n = 320,000). AID 485297; further: % of control where 0% means no effect; nearly all actives have a fitted effect of over 60% in size
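Promoter activation is measured as luciferase luminescence in Huh7 cells stably transfected with a Rab9 promoter–luciferase construct, following 24 h compound exposure at 37 °C and 10 min reagent incubation at ambient temperature.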
FLuc modulator: firefly luciferase modulation, counter-screen for miR-21 project. purified FLuc, Km substrates, luminescence inhibition. P08659. actives 6.9% (n = 360,000). Potency, µM (top dose mostly 57.5 µM), without a hit: at the top dose activity change, negative = inhibition, most hits filed as inhibitors;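 further: plate controls were vehicle for no effect and reference inhibitor for full effect; nearly all actives have a fitted effect of over 55% in size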
Target sequence (P08659 whole entry, looked up): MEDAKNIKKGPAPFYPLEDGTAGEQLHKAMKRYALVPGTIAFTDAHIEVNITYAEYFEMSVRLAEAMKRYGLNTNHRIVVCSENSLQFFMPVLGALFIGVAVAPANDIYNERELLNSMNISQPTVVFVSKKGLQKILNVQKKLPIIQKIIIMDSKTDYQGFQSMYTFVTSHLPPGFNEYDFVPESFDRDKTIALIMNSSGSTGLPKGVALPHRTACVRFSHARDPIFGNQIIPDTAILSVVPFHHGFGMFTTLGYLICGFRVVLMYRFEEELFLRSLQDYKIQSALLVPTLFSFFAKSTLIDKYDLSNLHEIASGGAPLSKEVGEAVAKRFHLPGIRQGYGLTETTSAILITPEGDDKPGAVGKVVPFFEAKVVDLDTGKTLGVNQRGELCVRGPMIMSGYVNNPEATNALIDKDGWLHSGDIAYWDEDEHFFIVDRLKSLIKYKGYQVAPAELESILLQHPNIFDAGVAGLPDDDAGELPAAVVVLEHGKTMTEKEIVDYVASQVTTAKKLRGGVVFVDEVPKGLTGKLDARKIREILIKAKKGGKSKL
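Biochemical qHTS of compounds, final roughly 60 µM downward over six points, against 10 nM purified firefly luciferase using Km concentrations of substrates (10 uM D-luciferin, 10 uM ATP) in Tris acetate pH 7.5 buffer; luminescence output.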
SMN2 splice up: increases expression of the SMN2 splice variant. Potency, µM (highest dose often 46.1 µM), inactives show top-dose activity change, positive = activation, most hits filed as activators. actives 2.8% (n = 210,000). AID 1458. HEK293 SMN2-luciferase splicing reporter, luminescence, 30-36 h; further: % of control where 0% means no effect; nearly all actives have a fitted effect of over 55% in size
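qHTS luciferase splicing reporter: luminescence rises when SMN2 exon 7 is included in transfected HEK293 cells. Compound exposure lasted 30-36 h at 37C, with 4.5 mM final sodium butyrate as control, followed by a ONE-Glo read.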
NPC1 prom act: NPC1 promoter activation; AID 485313; Potency, µM (series often up to 9.22 µM), for inactives: top-dose activation, usual class: activators; Huh7 NPC1 promoter luciferase reporter, 24 h; actives 2.4% (n = 320,000); further: % of control where 0% means no effect; nearly all actives have a fitted effect of over 60% in size
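Luminescence read-out of NPC1 promoter-driven luciferase in stably transfected Huh7 cells; compounds delivered in DMSO and left 24 h at 37C, 5% CO2, qHTS titration format.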
ELG1 genotox: inducers of genotoxicity in HEK293T ELG1-luciferase cells. HEK293T ELG1-luciferase reporter, luminescence, 16 h. AID 504466. actives 1.3% (n = 330,000). Potency, µM (top dose mostly 46 µM), inactives show top-dose activity change, positive = activation, hits mostly activators; further: % of control where 0% means no effect; nearly all actives have a fitted effect of over 60% in size
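Luminescence read-out: rising ELG1-luciferase signal, reflecting elevated ELG1 protein under genetic stress, flags genotoxic compounds. Cells were treated for 16 hr at 37 °C before ONE-Glo detection.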
* marks the source's active call; other numbers are inactive results; ? = inconclusive; . = no result shown; [ ] = remark or other dose. The call rests on the fitted dose curve; in most records, active means well fitted curve in the direction sought with a large enough effect; inconclusive means small, poorly fitted or top-dose-only effect, or another doubt; inactive means no such curve, though single readings can be large; an effect the other way counts as inactive or inconclusive. Potency means the concentration at half of the fitted maximal effect.

SMILES	Rab9 promoter act	FLuc modulator	SMN2 splice up	NPC1 prom act	ELG1 genotox
O=C(Nc1ccccc1N1CCCC1)c1cc2ccccc2o1	29.2%	7.57µM*	22.4µM*	?	0.5%
CC1CCN(c2ccc(NC(=O)c3ccc([N+](=O)[O-])o3)cc2)CC1	2µM*	1.07µM*	.	?	3.66µM*
CC1(C)SC(=S)N(NC(=O)Nc2ccccc2)C1N(O)C(=O)Nc1ccccc1 (stereo not given)	9.4%	-0.1%	0.0%	0.4%	-0.9%
COn1c(-c2ccccc2)nc2ccc(Cl)cc21	?	12µM*	28.5%	?	14.2%
Cc1csc(NC(=O)/C=C/c2ccc(C)o2)n1	27.3%	10.7µM*	20µM*	15.1%	18.3%
COc1ccc(Nc2nc3ccc(Cl)cc3n3nnnc23)cc1OC	.	?	8.8%	.	.
CC(NC(=O)c1cc2ccccn2n1)c1ccccc1 (stereo not given)	.	0.0%	.	.	.
CCOc1ccc(-c2ccc(SCC)nn2)cc1	0.631µM*	1.2µM*	4.47µM*	0.708µM*	1.16µM*
O=C(CN1C(=O)S/C(=C\c2ccccc2)C1=O)NNC(=O)c1ccccc1O	7.7%	-1.3%	-3.0%	3.4%	1.8%
Cc1ccc(Oc2ccc(C=O)cn2)cc1	-6.9%	-1.0%	-20.6%	0.1%	-6.7%
O=C(Nc1c2c(nn1-c1ccc(F)cc1)CS(=O)C2)c1ccc2c(c1)OCO2 (stereo not given)	7.2%	17.2%	.	-3.9%	-4.1%
CCOc1ccc(/C=C2/SC(=S)N(CCC(=O)Nc3ccc(C(=O)O)cc3)C2=O)cc1	0.1%	1.2µM*	.	1.3%	?
CCOC(=O)c1sc2nc3c(cc2c1N)COC(C)(CC)C3 (stereo not given)	0.794µM*	1.35µM*	10µM*	0.794µM*	?
CCOC(=O)Cn1nnc(-c2ccc(SC)cc2)n1	-2.8%	12µM*	4.7%	-1.5%	3.2%
COc1ccc(Cn2c(CNC(=O)Cc3ccc(OC)c(OC)c3)nc3cccnc32)cc1	.	-0.9%	.	.	.
O=C(Nc1cccc(-c2nc3cc(Cl)ccc3o2)c1)c1ccc(F)cc1	.	-0.7%	.	.	.
CCN(CC)S(=O)(=O)c1cc(C(=O)Nc2ccc(Cl)cn2)ccc1C	1.58µM*	2.39µM*	1.58µM*	1.78µM*	1.84µM*
CCOC(=O)c1csc(Nc2nc3ccc(F)cc3s2)n1	22.7%	-15.7%	-21.1%	14.3%	1.0%
CC(C)(C)c1ccc(C(=O)N/N=C/c2ccccn2)cc1	25.9%	9.53µM*	.	21.8%	?
CCC(=O)NCc1ccc2[nH]c(C)cc2c1	6.4%	-8.1%	6.3%	-2.2%	-4.1%
C[C@@H]1CCC(=O)N(CC[C@H](Oc2ccccc2)c2ccccc2)CC1	-4.0%	4.9%	.	-0.4%	-2.9%
CCOc1ccc2nc(NC(=O)CN3CCN(c4ccccn4)CC3)sc2c1	.	?	-39.1%	.	.
CCC(=O)NCCc1nc2cc(NC(=O)c3ccc(OC)cc3)ccc2n1C	?	16.9µM*	12.6µM*	?	8.91µM*
O=C(O)c1cccc(Cn2c(Cl)c(/C=N/Nc3ccccc3)sc2=O)c1	0.2%	26.9µM*	-31.6%	-1.0%	25.0%
CCOc1ccc(C(C)(C)C)cc1S(=O)(=O)Nc1ccncc1	-1.9%	-2.4%	.	2.8%	2.1%
SMILES	Rab9 promoter act	FLuc modulator	SMN2 splice up	NPC1 prom act	ELG1 genotox
COCCNc1oc(-c2ccc(Cl)cc2)nc1C#N	?	10.7µM*	?	?	?
COc1ccccc1C(=O)NNC(=O)c1ccc(Br)cc1	5.5%	13.5µM*	.	19.5%	8.2%
CCCOc1ccc(C(=O)Nc2ccc(CN3CCOCC3)cc2)cc1	-1.1%	13.5µM*	.	8.1%	1.0%
O=C(CSC1=NCCS1)Nc1nc2c(s1)CCCC2	?	16.9µM*	29.6%	?	8.3%
CCOc1ncccc1C(=O)Nc1cc(S(=O)(=O)N2CCCCCC2)ccc1OC	-6.8%	-1.1%	.	-6.1%	-1.0%
COCCCNC(=O)COc1ccc(Br)cc1Cl	?	?	15.8µM*	?	?
CCOc1ccc(-c2cc(NC(=O)c3ccccc3)c(C(=O)OC)s2)cc1	.	2.2%	13.4%	.	.
O=C(CCN1C(=O)S/C(=C\C=C\c2ccccc2)C1=O)Nc1ccc(O)cc1	3.55µM*	?	.	3.55µM*	13µM*
COc1ccc(Br)cc1CN(C)CC(=O)Nc1c(Cl)cccc1Cl	-10.0%	-0.5%	-27.3%	-4.1%	-10.4%
COc1ccc(CC(NC(=O)c2ccccc2)C(=O)NCC(=O)O)cc1 (stereo not given)	2.0%	-0.4%	-18.1%	0.7%	-0.3%
O=C1CN(c2nc(-c3cccnc3)nc3sc4c(c23)CCCC4)CCN1	-3.4%	?	?	-0.3%	-1.9%
c1ccc(-c2noc(CSc3nc4ccccc4o3)n2)cc1	7.5%	?	.	3.7%	1.1%
Cc1cccc(-c2nnn3c2nc(NCc2ccccc2)c2ccccc23)c1	.	-1.0%	14.4%	.	.
Cc1cccc(-c2nc(Nc3ccc(N4CCOCC4)cc3)c3ccccc3n2)c1	-1.6%	?	1.3%	1.0%	-6.5%
Nc1ccccc1SCC(=O)Nc1ccc2c(c1)OCCO2	3.16µM*	19µM*	.	2.24µM*	?
COc1cc(Cl)ccc1OCc1cc(C(=O)NCC(C)c2ccccc2)no1 (stereo not given)	2.0%	21.3µM*	.	-2.0%	-2.3%
COc1ccccc1-c1nnc(SCC(=O)O)n1-c1ccccc1	-6.8%	?	-6.2%	-0.3%	-0.7%
Cc1cc(C)nc(SCc2cn3c(C)cccc3n2)n1	-2.1%	-19.2%	.	1.2%	-0.3%
Cc1occc1C(=O)Nc1cccc(C(=O)O)c1	2.82µM*	9.53µM*	?	2.24µM*	?
C(=N\Nc1nc(Nc2ccccc2)nc(N2CCOCC2)n1)/c1c[nH]c2ccccc12	-2.7%	4.26µM*	5.6%	-1.1%	-8.3%
O=C(Nc1ccc(CN2CCOCC2)cc1)c1cccc(F)c1	2.82µM*	9.53µM*	12.6µM*	2.82µM*	16.4µM*
CC(C)(C)c1nc2sc3c(c2c(=O)o1)CCCC3	2.2%	-7.4%	2.5%	1.2%	3.4%
CC(C)c1noc(-c2ccccc2OCC(=O)Nc2ccc([N+](=O)[O-])cc2)n1	.	-2.4%	.	.	.
Cc1ccc(-c2nc3cccnc3s2)cc1NS(=O)(=O)c1ccc2c(c1)CCCC2	-1.1%	-18.0%	19.9%	-3.6%	0.5%
Cc1ccsc1/C=N/NC(=O)C(O)c1ccccc1 (stereo not given)	5.8%	-3.8%	.	-1.7%	0.3%
SMILES	Rab9 promoter act	FLuc modulator	SMN2 splice up	NPC1 prom act	ELG1 genotox
Cc1ccc2c(c1)N=C(c1ccc(Cl)cc1)CO2	2.51µM*	1.69µM*	22.4µM*	3.55µM*	?
O=C(CC1C(=O)NCCN1CC(c1ccccc1)c1ccccc1)NC1CC1 (stereo not given)	2.4%	0.8%	.	1.3%	1.5%
O=C1COc2ccc(-c3cc(-c4ccc(Cl)cc4)c4c(n3)-c3ccccc3OC4)cc2N1	.	-3.1%	7.7%	.	.
CSc1cccc(NC(=O)COc2ccccc2)c1	1.3%	16.9µM*	4.6%	11.0%	3.9%
CSc1nsc2nc(=O)c(/C=C3\C=Nc4ccccc43)c(N)n12	28.4%	16.9µM*	2.9%	14.0%	?
CCc1ccc(-c2cn3c(n2)SCC3)cc1	1.41µM*	2.39µM*	.	1.58µM*	?
O=C(/C=C\N1CCOCC1)c1ccc(Br)cc1	?	15.1µM*	.	?	?

Screens as filed in PubChem BioAssay.
